One assay concerns KB-3-1. As to the kind of experiment: Cytotoxic Profiling of Annotated Libraries Using Quantitative High-Throughput Screening (AID 1296008). For max response: % is set by controls: 0 for no effect and ±100 for the full control effect. Note: potency is the fitted concentration of half-maximal effect. The conditions noted are these: Five cell lines viability, CellTiter-Glo ATP luminescence, 48-72 h; max response: active compounds read low. The gist of the method:
(§1)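 Cytotoxicity was measured as CellTiter-Glo ATP luminescence, read after 10 min at room temperature. Compound treatment of the cells lasted 48 or 72 hr at 37 degrees Celsius in a qHTS format.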

The subject of assay [1] is NIH3T3. The description is as above. The conditions noted are these: Five cell lines viability, CellTiter-Glo ATP luminescence, 48-72 h; max response: active compounds read low. The gist of the method: as §1
In general terms: ATP-based viability assays read luminescence as a measure of living cells.

Another assay relates to CRL-7250. As to the kind of experiment: qHTS assay to identify novel small-molecules to repurpose for Merkel cell carcinoma treatment (AID 1296009). The conditions noted are these: MCC and control cell lines, CellTiter-Glo viability, 72 h; at 44.8 µM (top of the series) unless noted. In a few lines: (§2)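 72 hr, 37 degree celsius; NPC 8-pt / MIPE 11-pt dose response; compound pinned in DMSO; CellTiter-Glo, 10 min RT, luminescence; normalized to no-cell and DMSO controls.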

A further assay relates to HACAT. Described as above. Particulars: MCC and control cell lines, CellTiter-Glo viability, 72 h; at 44.8 µM (top of the series) unless noted. The gist of the method:
as §2

A further assay deals with HEK293T. Described as above. Particulars: MCC and control cell lines, CellTiter-Glo viability, 72 h; at 44.8 µM (top of the series) unless noted. In a few lines:
as §2

Assay [2] concerns NIH3T3. Described as above. Particulars: MCC and control cell lines, CellTiter-Glo viability, 72 h; at 44.8 µM (top of the series) unless noted. In a few lines: as §2

Records with an inconclusive call do not appear. Unmarked numbers belong to inactive results. Calls of active or inactive are those of the source. Calls come from the whole dose curve; as a rule, active = well fitted inhibition curve with a large enough effect; inconclusive = small, poorly fitted or top-dose-only effect; inactive = flat fitted curve, though single readings scatter.
Note: nearly all actives have a fitted effect of over 60% in size.

`C=C1[C@@H]2CC[C@@]3(C)[C@H](c4ccoc4)OC(=O)C[C@]13O[C@H]1CC(=O)C(C)(C)[C@H](C(OC(C)=O)C(=O)OC)[C@]12C` (some centres not stated): the max response in the assay on KB-3-1 was -6.59%; in the assay with NIH3T3 [1] it was -2.92%. Also, the outcome in the assay on CRL-7250 and with HACAT was “inactive [at 17.4 µM]” throughout.

For `C[C@H](NC(=O)Cc1cc(F)cc(F)c1)C(=O)N[C@@H]1N=C(c2ccccc2)c2ccccc2N(C)C1=O`, the max response in the assay on KB-3-1 is 4.54%; in the assay with NIH3T3 [1] it was -0.0571%. Moreover, the outcome in the assay on CRL-7250 and in the assay with HACAT was inactive.

Take `CO[C@H]1[C@H](O)[C@H](O[C@H]2CC[C@]3(C)C4CC[C@]5(C)[C@H](C6=CC(=O)OC6)CC[C@]5(O)C4CC[C@@H]3C2)O[C@@H](C)[C@@H]1O` (some centres not stated): the Potency with KB-3-1 was 89.3 nM (active). Moreover, in the assay with NIH3T3 [1], the molecule was called inactive.

Consider `COCC1OC(=O)c2coc3c2C1(C)C1=C(C3=O)C2CCC(=O)C2(C)CC1O` (configuration not stated), for which the molecule was classed as inactive in the assay with KB-3-1, with NIH3T3 [1], with CRL-7250, in the assay with HACAT, in the assay on HEK293T and in the assay with NIH3T3 [2].

Turning to `CC(C)C1(OO)C=C2C(=O)CC3C(C)(C(=O)O)CCCC3(C)C2CC1` (configuration not stated), in the assay on KB-3-1, the max response was 7.41%. The result in the assay on NIH3T3 [1] and with HACAT was inactive.

Take `COC(=O)C1(C)CCC(O)C2(C)c3c(O)cc(C(C)C)cc3C(O)C(OC(C)=O)C12` (configuration not stated): the molecule was classed as inactive in the assay with KB-3-1. Moreover, the max response in the assay on NIH3T3 [1] is 0.503%. Also, the outcome in the assay on CRL-7250 and in the assay with HEK293T was “inactive [at 17.4 µM]” in each case.

As to `C1=C2CCCN[C@H]2[C@@H]2C[C@H]1[C@H]1CCCCN1C2`, the result in the assay on KB-3-1, with NIH3T3 [1], with CRL-7250 and with NIH3T3 [2] was inactive.

Turning to `C[C@@](O)(COc1ccc(C#N)cc1)C(=O)Nc1ccc(C#N)c(C(F)(F)F)c1`, the max response in the assay on KB-3-1 is 2.83%. The molecule was called inactive in the assay on NIH3T3 [1] and with HACAT.

On to `COc1cc(C)[nH]c(=O)c1CNC(=O)c1c(C)n([C@H](C)C2CCOCC2)c2ccccc12`, for which the result with KB-3-1, with NIH3T3 [1], with CRL-7250, in the assay with HEK293T and in the assay on NIH3T3 [2] was inactive.

For `O=C(N1CCOCC1)N1CCN(c2ccc(Cl)cc2)CC1`, in the assay with KB-3-1, the max response was 6.75%. Moreover, the call in the assay on NIH3T3 [1], in the assay with CRL-7250, with HACAT and in the assay with NIH3T3 [2] was inactive.

Consider `CN(C)CCc1c[nH]c2ccc(CN3CCN(C)S3(=O)=O)cc12`, for which, in the assay on KB-3-1, the max response was -6.8%. Besides, the molecule was called inactive in the assay with NIH3T3 [1] and with HACAT.

In the case of `C[C@@]1(C(=O)O)CC[C@]2(C)CC[C@]3(C)C4=CC(=O)c5cc(O)c(O)cc5[C@]4(C)CC[C@@]3(C)[C@@H]2C1`, the outcome with KB-3-1 and in the assay on NIH3T3 [1] was inactive. The outcome in the assay on CRL-7250, in the assay with HACAT and in the assay on NIH3T3 [2] was “inactive [at 17.4 µM]” each time.

As for `CCCCCOc1cc2c(cc1-c1cc(/C=C/C(=O)O)ccc1O)C(C)(C)CCC2(C)C`, the result with KB-3-1, in the assay with HACAT and in the assay on HEK293T was inactive. Besides, in the assay with NIH3T3 [1], the max response is -4.13%.

Consider `CCc1c(C(=O)C(N)=O)c2c(OCC(=O)OC)cccc2n1Cc1ccccc1`, for which the call in the assay on KB-3-1, in the assay with CRL-7250 and in the assay on HEK293T was inactive. Also, the max response in the assay with NIH3T3 [1] is -0.844%.

For the molecule `C=CC(C)(O)CC/C=C(\C)C(=O)O[C@H]1[C@H](O)[C@@H](CO)O[C@@H](OC(=O)[C@]23CCC(C)(C)CC2C2=CCC4[C@@]5(C)CC[C@H](O[C@@H]6O[C@H](CO[C@@H]7OC[C@H](O)[C@H](O)[C@H]7O[C@@H]7OC[C@@H](O)[C@H](O)[C@H]7O)[C@@H](O)[C@H](O)[C@H]6O)C(C)(C)C5CC[C@@]4(C)[C@]2(C)CC3)[C@@H]1OC1OC(C)C(O[C@@H]2OC[C@@H](O)[C@H](O[C@@H]3OC[C@@H](O)[C@H](O)[C@H]3O)[C@H]2O)C(O)C1O` (some centres not stated), the max response with KB-3-1 is -0.269%. In addition, the result in the assay on NIH3T3 [1] was inactive. Further, the outcome in the assay with HACAT and with NIH3T3 [2] was “inactive [at 9.27 µM]” throughout.

Take `CN1C(=O)N(c2ccc(C#N)c(C(F)(F)F)c2)C(=O)[C@]1(CO)c1ccccc1`: the molecule was classed as inactive in the assay on KB-3-1, in the assay with NIH3T3 [1], in the assay on CRL-7250 and in the assay on NIH3T3 [2].

`C[C@@]12C[C@@H](c3ccoc3)OC(=O)C1CC[C@]1(C)[C@H]2[C@H]2C=C[C@]1(O)C(=O)O2` (some centres not stated): the max response in the assay on KB-3-1 was 3.68%. The call in the assay with NIH3T3 [1], with CRL-7250, with HEK293T and in the assay on NIH3T3 [2] was inactive.

For the molecule `CN1CCC[C@@H]1Cc1c[nH]c2ccc(Nc3ncccc3[N+](=O)[O-])cc12`, the max response in the assay on KB-3-1 was -5.99%. Also, the outcome in the assay on NIH3T3 [1], with CRL-7250 and in the assay on NIH3T3 [2] was inactive.

In the case of `N#C[C@@H](O[C@@H]1O[C@H](CO[C@@H]2O[C@H](CO)[C@@H](O)[C@H](O)[C@H]2O)[C@@H](O)[C@H](O)[C@H]1O)c1ccccc1`, the max response with KB-3-1 was 5.22%. Also, the molecule was called inactive in the assay with NIH3T3 [1]. In addition, the outcome in the assay on HACAT and in the assay on NIH3T3 [2] was “inactive [at 17.4 µM]” each time.

(Values after PubChem BioAssay (NCATS).)
